Article doi:10.1101/2024.03.05.583629

molecular target: pT7_6His-AlfaTag-HOXD13 (human, UniProt P35453 263-343); experiment: PADIT-seq; conditions: dsDNA, one strand shown
Sequence (P35453 263-343): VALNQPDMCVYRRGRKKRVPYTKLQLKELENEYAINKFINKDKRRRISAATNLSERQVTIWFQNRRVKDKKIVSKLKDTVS

| Sequence | binding signal [log2FC] |
| --- | --- |
| CTCGAGGATATCAAGATCTGGCCTCGGCTTTATAAAAGGAACCTCTAGCTAGCCGACTCACTATAGGGATAATCGCCCTGAGCAAAGACC | 2.35 ± 0.0828 |
| CTCGAGGATATCAAGATCTGGCCTCGGCGTATTAAAAGGAACCTCTAGCTAGCCGACTCACTATAGGGATAATCGCCCTGAGCAAAGACC | 2.14 ± 0.0726 |
| CTCGAGGATATCAAGATCTGGCCTCGGCGCGGTAGCGGGAACCTCTAGCTAGCCGACTCACTATAGGGATAATCGCCCTGAGCAAAGACC | -1.07 ± 0.136 |
| CTCGAGGATATCAAGATCTGGCCTCGGCGGAATAAAAGGAACCTCTAGCTAGCCGACTCACTATAGGGATAATCGCCCTGAGCAAAGACC | 0.87 ± 0.0838 |
| CTCGAGGATATCAAGATCTGGCCTCGGCCCGATAAAAGGAACCTCTAGCTAGCCGACTCACTATAGGGATAATCGCCCTGAGCAAAGACC | 1.27 ± 0.0909 |
| CTCGAGGATATCAAGATCTGGCCTCGGCGTTTTACACGGAACCTCTAGCTAGCCGACTCACTATAGGGATAATCGCCCTGAGCAAAGACC | 2.15 ± 0.0769 |
| CTCGAGGATATCAAGATCTGGCCTCGGCGTTTTATATGGAACCTCTAGCTAGCCGACTCACTATAGGGATAATCGCCCTGAGCAAAGACC | 3.04 ± 0.0717 |
| CTCGAGGATATCAAGATCTGGCCTCGGCCTTTTAGGGGGAACCTCTAGCTAGCCGACTCACTATAGGGATAATCGCCCTGAGCAAAGACC | 1.1 ± 0.083 |
| CTCGAGGATATCAAGATCTGGCCTCGGCTTTTTAATTGGAACCTCTAGCTAGCCGACTCACTATAGGGATAATCGCCCTGAGCAAAGACC | 2.41 ± 0.0904 |
| CTCGAGGATATCAAGATCTGGCCTCGGCTTTTTACCCGGAACCTCTAGCTAGCCGACTCACTATAGGGATAATCGCCCTGAGCAAAGACC | -0.11 ± 0.103 |
| CTCGAGGATATCAAGATCTGGCCTCGGCGAAGTAAAAGGAACCTCTAGCTAGCCGACTCACTATAGGGATAATCGCCCTGAGCAAAGACC | 0.136 ± 0.0787 |
| CTCGAGGATATCAAGATCTGGCCTCGGCCTTTTATTTGGAACCTCTAGCTAGCCGACTCACTATAGGGATAATCGCCCTGAGCAAAGACC | 2.69 ± 0.0648 |
| CTCGAGGATATCAAGATCTGGCCTCGGCGATGTAAAAGGAACCTCTAGCTAGCCGACTCACTATAGGGATAATCGCCCTGAGCAAAGACC | 0.79 ± 0.0749 |
